The record followed here is ChEMBL document CHEMBL1961873, “Compounds: GSK PKIS; Assays: Nanosyn kinase panel” (2012).

Assay [1] deals with Tyrosine-protein kinase Fyn (Homo sapiens) (UniProt P06241). The following applies: at 1 µM.
For assay [2], the target named is Tyrosine-protein kinase HCK (Homo sapiens) (UniProt P08631). Conditions: at 0.1 µM.
The target is the same in assay [3]. Conditions: at 1 µM.
Assay [4] addresses Insulin-like growth factor 1 receptor (Homo sapiens) (UniProt P08069). The following applies: at 0.1 µM.
The target is the same in assay [5]. The following applies: at 1 µM.
The target in assay [6] is Insulin receptor (Homo sapiens) (UniProt P06213). The following applies: at 0.1 µM.
The target is the same in assay [7]. Conditions: at 1 µM.
Assay [8] has as its target Insulin receptor-related protein (Homo sapiens) (UniProt P14616). The following applies: at 0.1 µM.
For assay [9] the target is unchanged. The following applies: at 1 µM.
Assay [10] deals with T1, Tyrosine-protein kinase ITK/TSK (Homo sapiens) (UniProt Q08881).
T1 sequence (whole entry): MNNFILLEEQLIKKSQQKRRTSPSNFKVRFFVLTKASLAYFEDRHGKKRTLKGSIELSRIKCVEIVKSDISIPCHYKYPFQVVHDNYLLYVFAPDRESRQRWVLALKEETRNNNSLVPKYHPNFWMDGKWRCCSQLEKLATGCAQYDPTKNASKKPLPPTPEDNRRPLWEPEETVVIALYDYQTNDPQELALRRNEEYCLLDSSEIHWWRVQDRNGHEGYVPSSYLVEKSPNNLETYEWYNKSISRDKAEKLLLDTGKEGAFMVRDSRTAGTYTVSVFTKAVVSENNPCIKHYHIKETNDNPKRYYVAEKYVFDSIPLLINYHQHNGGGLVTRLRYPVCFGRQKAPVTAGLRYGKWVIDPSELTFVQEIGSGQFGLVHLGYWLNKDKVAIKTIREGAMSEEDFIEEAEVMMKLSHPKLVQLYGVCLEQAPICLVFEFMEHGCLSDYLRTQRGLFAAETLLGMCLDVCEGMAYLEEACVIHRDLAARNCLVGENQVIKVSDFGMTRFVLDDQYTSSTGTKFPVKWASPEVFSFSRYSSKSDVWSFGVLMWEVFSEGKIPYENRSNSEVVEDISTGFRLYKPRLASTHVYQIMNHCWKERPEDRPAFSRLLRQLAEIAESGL
The following applies: at 0.1 µM.

In assay [11] the target is T1, Tyrosine-protein kinase ITK/TSK (Homo sapiens). Conditions: at 1 µM.
Assay [12] deals with Tyrosine-protein kinase JAK1 (Homo sapiens) (UniProt P23458). Conditions: at 0.1 µM.
Assay [13] has the same target. Conditions: at 1 µM.
Assay [14] deals with Tyrosine-protein kinase JAK2 (Homo sapiens) (UniProt O60674). The following applies: at 0.1 µM.
The target is the same in assay [15]. The following applies: at 1 µM.
Assay [16] has as its target T2, Tyrosine-protein kinase JAK3 (Homo sapiens) (UniProt P52333).
T2 sequence (whole entry): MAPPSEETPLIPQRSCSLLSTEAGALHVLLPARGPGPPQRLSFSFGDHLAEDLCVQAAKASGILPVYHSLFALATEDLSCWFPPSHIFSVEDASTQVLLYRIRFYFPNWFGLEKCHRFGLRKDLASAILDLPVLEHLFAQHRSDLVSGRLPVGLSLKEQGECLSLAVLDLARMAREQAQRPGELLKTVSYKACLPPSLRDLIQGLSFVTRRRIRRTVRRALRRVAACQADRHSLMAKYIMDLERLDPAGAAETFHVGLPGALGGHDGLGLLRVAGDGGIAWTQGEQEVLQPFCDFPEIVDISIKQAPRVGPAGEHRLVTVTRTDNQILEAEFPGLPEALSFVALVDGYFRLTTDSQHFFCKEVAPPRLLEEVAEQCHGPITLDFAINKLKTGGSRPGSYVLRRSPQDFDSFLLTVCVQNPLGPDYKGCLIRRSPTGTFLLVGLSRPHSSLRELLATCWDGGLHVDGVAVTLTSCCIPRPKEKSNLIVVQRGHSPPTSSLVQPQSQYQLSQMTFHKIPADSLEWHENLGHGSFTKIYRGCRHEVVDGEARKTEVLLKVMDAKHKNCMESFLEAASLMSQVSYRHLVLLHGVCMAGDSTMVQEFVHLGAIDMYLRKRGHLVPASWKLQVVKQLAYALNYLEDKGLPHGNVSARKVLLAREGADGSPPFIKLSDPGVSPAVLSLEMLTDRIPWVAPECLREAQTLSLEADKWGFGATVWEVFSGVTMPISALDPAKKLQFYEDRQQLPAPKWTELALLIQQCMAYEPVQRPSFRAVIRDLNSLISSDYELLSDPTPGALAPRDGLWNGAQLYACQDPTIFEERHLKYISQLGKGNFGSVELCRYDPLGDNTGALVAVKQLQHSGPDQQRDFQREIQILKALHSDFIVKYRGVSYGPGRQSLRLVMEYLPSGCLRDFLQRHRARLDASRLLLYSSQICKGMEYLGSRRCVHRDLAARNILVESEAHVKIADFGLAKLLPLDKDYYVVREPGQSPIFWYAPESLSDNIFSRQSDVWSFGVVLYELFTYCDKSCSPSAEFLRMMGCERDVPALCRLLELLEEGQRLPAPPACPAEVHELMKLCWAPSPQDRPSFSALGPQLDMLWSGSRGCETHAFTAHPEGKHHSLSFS
The following applies: at 0.1 µM.

In assay [17] the target is T2, Tyrosine-protein kinase JAK3 (Homo sapiens). Conditions: at 1 µM.
The target in assay [18] is Vascular endothelial growth factor receptor 2 (Homo sapiens) (UniProt P35968). The following applies: at 0.1 µM.
For assay [19] the target is unchanged. Conditions: at 1 µM.
Assay [20] concerns the target Mast/stem cell growth factor receptor Kit (Homo sapiens) (UniProt P10721). The following applies: at 0.1 µM.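 Also: values are mean inhibition of KIT, from the GSK PKIS dataset.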

Chain of Insulin receptor (Homo sapiens) (P06213 28-758 limits assumed): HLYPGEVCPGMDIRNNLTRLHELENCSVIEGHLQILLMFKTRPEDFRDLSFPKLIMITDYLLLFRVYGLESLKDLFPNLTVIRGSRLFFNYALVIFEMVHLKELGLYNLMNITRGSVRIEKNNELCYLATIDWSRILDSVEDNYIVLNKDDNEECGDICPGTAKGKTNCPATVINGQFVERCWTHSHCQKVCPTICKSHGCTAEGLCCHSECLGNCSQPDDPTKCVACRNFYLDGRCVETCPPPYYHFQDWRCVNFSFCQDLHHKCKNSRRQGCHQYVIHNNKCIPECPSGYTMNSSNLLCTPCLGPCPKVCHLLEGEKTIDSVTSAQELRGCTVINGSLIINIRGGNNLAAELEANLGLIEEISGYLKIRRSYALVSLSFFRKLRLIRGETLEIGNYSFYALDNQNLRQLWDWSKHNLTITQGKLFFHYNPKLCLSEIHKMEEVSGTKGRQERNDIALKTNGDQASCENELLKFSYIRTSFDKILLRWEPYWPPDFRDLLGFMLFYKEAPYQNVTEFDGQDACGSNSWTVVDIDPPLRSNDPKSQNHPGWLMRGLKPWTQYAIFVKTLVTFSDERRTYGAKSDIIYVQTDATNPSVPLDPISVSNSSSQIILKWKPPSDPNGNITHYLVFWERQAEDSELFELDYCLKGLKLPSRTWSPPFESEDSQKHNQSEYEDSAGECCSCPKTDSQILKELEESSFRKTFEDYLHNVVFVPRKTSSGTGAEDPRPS
Chain of Insulin receptor (Homo sapiens) (P06213 763-1382 limits assumed): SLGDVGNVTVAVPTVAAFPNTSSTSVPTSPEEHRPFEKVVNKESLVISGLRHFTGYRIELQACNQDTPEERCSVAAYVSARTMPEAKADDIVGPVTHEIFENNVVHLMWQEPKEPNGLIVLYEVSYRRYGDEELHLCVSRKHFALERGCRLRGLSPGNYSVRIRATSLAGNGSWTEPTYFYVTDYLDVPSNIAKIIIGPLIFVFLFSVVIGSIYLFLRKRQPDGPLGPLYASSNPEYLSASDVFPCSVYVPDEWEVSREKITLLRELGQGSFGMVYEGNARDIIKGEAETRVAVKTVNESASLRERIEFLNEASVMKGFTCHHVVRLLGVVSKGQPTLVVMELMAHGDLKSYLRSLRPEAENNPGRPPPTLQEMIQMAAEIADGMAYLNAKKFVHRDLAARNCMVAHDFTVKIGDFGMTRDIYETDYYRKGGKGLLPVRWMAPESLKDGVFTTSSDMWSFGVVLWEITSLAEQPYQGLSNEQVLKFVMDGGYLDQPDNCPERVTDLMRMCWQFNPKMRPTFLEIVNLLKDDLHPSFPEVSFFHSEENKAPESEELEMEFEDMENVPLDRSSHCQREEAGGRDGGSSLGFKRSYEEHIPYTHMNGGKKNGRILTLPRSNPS
Chain of Tyrosine-protein kinase Fyn (Homo sapiens) (P06241 2-537 limits assumed): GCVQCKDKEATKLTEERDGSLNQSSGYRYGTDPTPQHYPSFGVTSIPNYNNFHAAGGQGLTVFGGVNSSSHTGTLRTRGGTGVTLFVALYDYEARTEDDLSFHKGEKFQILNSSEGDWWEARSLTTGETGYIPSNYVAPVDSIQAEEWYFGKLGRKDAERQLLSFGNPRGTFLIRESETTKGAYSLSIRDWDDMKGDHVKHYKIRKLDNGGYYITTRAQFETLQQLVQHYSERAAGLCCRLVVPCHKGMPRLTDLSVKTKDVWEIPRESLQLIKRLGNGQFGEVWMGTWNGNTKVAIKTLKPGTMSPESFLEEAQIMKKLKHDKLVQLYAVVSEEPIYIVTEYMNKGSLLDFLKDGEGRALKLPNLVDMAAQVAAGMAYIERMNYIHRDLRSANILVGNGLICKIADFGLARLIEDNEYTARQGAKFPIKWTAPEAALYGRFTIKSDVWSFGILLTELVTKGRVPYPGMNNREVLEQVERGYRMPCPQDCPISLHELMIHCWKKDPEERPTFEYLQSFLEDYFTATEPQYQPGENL
Chain of Tyrosine-protein kinase JAK1 (Homo sapiens) (P23458 whole entry): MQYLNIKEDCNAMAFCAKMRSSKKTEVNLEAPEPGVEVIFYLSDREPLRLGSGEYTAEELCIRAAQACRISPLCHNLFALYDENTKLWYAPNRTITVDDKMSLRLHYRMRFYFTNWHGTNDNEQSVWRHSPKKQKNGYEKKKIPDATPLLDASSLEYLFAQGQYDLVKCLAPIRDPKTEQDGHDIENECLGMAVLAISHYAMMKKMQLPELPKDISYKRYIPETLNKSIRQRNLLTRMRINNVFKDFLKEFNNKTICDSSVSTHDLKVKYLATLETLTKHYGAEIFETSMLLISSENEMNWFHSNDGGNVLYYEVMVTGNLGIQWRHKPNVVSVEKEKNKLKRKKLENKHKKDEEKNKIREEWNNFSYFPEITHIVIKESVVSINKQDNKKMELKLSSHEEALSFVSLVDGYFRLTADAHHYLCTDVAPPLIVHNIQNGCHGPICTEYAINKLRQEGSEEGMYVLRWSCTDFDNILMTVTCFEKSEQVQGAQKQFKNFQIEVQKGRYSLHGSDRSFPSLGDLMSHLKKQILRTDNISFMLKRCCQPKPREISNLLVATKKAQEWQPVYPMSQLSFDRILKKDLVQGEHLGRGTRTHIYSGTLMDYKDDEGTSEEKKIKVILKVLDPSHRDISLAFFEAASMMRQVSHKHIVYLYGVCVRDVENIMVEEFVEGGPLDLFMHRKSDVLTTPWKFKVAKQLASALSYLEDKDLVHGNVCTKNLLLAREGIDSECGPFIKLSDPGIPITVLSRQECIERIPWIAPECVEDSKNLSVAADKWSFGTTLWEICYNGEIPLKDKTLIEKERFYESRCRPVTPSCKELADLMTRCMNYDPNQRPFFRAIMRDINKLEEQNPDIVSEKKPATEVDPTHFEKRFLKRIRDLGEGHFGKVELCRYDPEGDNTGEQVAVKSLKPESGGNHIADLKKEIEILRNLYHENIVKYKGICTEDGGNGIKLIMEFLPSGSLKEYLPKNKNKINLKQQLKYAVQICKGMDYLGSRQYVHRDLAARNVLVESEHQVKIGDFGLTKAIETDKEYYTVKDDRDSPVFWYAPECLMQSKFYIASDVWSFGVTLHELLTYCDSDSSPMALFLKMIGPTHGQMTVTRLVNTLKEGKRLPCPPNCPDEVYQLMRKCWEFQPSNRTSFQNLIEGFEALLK
Chain of Tyrosine-protein kinase HCK (Homo sapiens) (P08631 2-526 limits assumed): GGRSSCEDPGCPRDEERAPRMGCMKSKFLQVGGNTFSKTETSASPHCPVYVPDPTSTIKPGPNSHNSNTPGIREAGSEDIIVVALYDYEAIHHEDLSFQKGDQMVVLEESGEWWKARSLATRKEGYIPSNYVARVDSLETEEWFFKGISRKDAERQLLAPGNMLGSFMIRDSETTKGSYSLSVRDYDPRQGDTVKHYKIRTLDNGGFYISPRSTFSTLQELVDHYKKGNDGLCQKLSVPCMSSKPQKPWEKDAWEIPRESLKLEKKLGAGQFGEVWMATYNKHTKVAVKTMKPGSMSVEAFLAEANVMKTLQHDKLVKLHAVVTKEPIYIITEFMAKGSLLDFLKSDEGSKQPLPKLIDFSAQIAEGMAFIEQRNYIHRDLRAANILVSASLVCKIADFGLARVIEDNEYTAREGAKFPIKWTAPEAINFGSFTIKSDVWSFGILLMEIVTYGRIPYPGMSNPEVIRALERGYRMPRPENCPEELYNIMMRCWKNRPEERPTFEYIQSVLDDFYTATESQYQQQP
Chain of Tyrosine-protein kinase JAK2 (Homo sapiens) (O60674 whole entry): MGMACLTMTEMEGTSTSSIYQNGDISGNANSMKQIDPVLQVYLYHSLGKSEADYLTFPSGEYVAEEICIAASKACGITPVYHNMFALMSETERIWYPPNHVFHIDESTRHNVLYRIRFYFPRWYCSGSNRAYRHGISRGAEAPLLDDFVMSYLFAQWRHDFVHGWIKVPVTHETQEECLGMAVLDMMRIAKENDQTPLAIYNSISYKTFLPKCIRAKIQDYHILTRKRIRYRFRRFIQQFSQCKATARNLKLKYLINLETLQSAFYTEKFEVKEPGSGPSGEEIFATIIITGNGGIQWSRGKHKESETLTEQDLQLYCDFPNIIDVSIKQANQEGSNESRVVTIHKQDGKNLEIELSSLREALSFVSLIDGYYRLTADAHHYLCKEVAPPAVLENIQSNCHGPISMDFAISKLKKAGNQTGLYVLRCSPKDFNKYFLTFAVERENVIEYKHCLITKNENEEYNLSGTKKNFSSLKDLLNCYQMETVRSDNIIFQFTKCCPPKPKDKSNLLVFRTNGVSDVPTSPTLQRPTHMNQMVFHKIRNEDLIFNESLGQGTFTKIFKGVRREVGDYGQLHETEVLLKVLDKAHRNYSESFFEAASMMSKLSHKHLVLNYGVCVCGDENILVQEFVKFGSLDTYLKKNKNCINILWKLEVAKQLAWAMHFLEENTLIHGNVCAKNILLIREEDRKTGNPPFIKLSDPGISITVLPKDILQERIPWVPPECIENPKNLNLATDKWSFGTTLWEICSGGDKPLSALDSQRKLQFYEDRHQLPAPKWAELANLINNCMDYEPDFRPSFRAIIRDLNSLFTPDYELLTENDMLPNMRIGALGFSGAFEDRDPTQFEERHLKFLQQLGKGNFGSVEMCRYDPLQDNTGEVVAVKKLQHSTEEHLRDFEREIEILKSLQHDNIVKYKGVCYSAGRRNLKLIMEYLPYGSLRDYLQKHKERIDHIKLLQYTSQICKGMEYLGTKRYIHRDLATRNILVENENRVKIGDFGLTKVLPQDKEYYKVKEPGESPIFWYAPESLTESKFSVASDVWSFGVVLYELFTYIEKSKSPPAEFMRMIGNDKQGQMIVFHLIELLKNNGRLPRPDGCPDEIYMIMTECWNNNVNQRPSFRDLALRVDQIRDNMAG

In the case of `COc1ccc(-c2ccncc2)cc1C(N)=O`, the inhibition was 3.66% in assay [1]; 6.67% in assay [2]; 9.92% in [3]; 3.69% in [4]; 4.13% in assay [5]; 9.09% in assay [6]. Further, the inhibition in assay [7] came to 6.94%; in assay [8] it was 2.71%; in assay [9] it was 2.24%; in assay [10], 1.95%; in assay [11] it was 2.32%; in assay [12] it was 0.28%. For the same compound, the inhibition in [13] was 3.27%; in [14] it was 2.44%; in assay [15] it was 3.4%; in assay [16] it was -2%; in [17] it was 0.37%; in assay [18], 2.67%. Moreover, the inhibition in assay [19] stood at 13%; in [20], 3.75%.
As to `CS(=O)(=O)CCNCc1nc(-c2ccc3ncnc(Nc4ccc(F)c(Cl)c4)c3c2)cs1`, the inhibition in [1] is 3.55%; in [2] it was 4.76%; in [3], 13.4%; in assay [4] it was 3.27%; in [5], 3.4%; in [6], -0.96%. Further, the inhibition in [7] is -3.83%; in assay [8], 2.7%; in [9] it was 1.63%; in assay [10], 1.06%; in assay [11] it was 0.89%; in assay [12], 2.86%. The inhibition in assay [13] is 4.25%; in assay [14], 0.34%; in assay [15], 4.99%; in assay [16], -0.02%; in assay [17], 3.43%; in assay [18], 9.85%. The results for the inhibition in assay [19] and in [20] were 18.5% and 3.87%, respectively.
As for `CCn1c(-c2nonc2N)nc2c(C#CC(C)(C)O)nc(CN3CCCC3)cc21`, the inhibition in [1] was 3.44%; in assay [2], -1.79%; in assay [3], 2.1%; in assay [4], -0.3%; in assay [5], -1.42%; in assay [6], 0.13%. Further, the inhibition in assay [7] was -0.45%; in assay [8], -1.19%; in assay [9], -0.92%; in assay [10], 0.22%; in assay [11], 0.72%; in assay [12], 1.82%. For the same compound, the inhibition in [13] is 3.25%; in assay [14] it was 0.37%; in assay [15], -0.34%; in assay [16], 0.46%; in assay [17] it was 1.49%; in assay [18] it was 5.26%. Moreover, the results for the inhibition in assay [19] and in assay [20] were 20.1% and -3.09%, respectively.
On to `NS(=O)(=O)c1cccc(-c2ccc3c(NC(=O)C4CC4)n[nH]c3c2)c1`, for which the inhibition in assay [1] is 2.4%; in [2], -0.53%; in assay [3], 1.86%; in assay [4], -0.13%; in assay [5], 3.51%; in [6] it was 3.15%. The inhibition was -0.25% in assay [7]; -2.37% in assay [8]; -1.21% in assay [9]; -0.53% in [10]; 0.22% in [11]; -4.88% in assay [13]. In addition, the inhibition in [14] is -0.14%; in assay [15] it was -1.18%; in assay [16], -0.5%; in assay [17], 1.58%; in assay [18], 0.44%; in [19], 6.32%. For the same compound, the inhibition in assay [20] was -1.56%.
Regarding `CCn1c(-c2nonc2N)nc2c(C#CC(C)(C)O)nc(OC[C@@H](N)c3ccccc3)cc21`, the inhibition in [1] is 2.07%; in assay [2], 5.84%; in assay [3] it was 11.9%; in [4] it was 1.67%; in assay [5], 1.05%; in assay [6] it was -0.22%. Further, the inhibition in assay [7] was -0.5%; in assay [8], 0.45%; in [9], 1.06%; in assay [10], 0.21%; in [11], 0.95%; in assay [12] it was -3.77%. Further, the inhibition in assay [13] turned out to be 2.1%; in assay [14] it was 0.33%; in assay [15], 6.32%; in assay [16], 1.24%; in [17], 4.39%; in [18], 35.1%. Moreover, the inhibition in [19] was 71.2%; in assay [20], -1.3%.
For `NC(=O)c1ccc(-c2nc(-c3ccccn3)c(-c3ccc4c(c3)OCO4)[nH]2)cc1`, the inhibition worked out at 8.01% in [1]; 3.56% in [2]; 4.66% in assay [3]; 1.18% in assay [4]; 2.2% in assay [5]; 3.26% in assay [6]. The inhibition in [7] was 5.06%; in assay [8], 3.02%; in [9] it was -0.59%; in assay [10], 1.2%; in [11] it was 1.43%; in assay [12], 3.36%. Moreover, the inhibition in [13] was 8.87%; in [14], 1.02%; in assay [15] it was 1.92%; in [16] it was -1.26%; in assay [17], 0.2%; in assay [18], 2.91%. Moreover, the inhibition is 3.09% in [19] and 1.09% in assay [20].
For the compound `COC(=O)Nc1nc2cc(Oc3ccc(NC(=O)Nc4cccc(C(=O)O)c4)cc3)ccc2[nH]1`, the inhibition in assay [1] was 0.19%; in assay [2] it was 0.97%; in assay [3] it was 3.15%; in assay [4] it was -3.37%; in assay [5], -7.4%; in assay [6], 2.72%. Also, the inhibition in assay [7] was 0.58%; in [8] it was 1.16%; in [9], 2.82%; in [10] it was -2.99%; in assay [11] it was -2.68%; in assay [12], 2.43%. Moreover, the inhibition was 2.01% in assay [13]; -0.28% in assay [14]; 4.54% in [15]; -3.56% in assay [16]; 0.66% in assay [17]; 2.05% in [20].

What is called inhibition is the relative decrease from the control value, in per cent.
